Data on 13 compounds can be found in PubChem BioAssay (NCI).

About 83,000 compounds went through this panel and 20% of them were active in at least one assay; those are over-represented in the sample as a whole.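 Single-dose data. Exposure time 48 hours. Values below 10 considered active.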 A number with no mark means an inactive call. Activity calls are given as the source filed them.

Some test systems named below: DU-145 prostate; K-562 leukemia; MALME-3M melanoma; MDA-MB-231 breast; RXF 393 renal; SF-268 CNS; SF-295 CNS; SF-539 CNS; UACC-257 melanoma; M14 melanoma.
Test in all cases: NCI-60 one-dose screen, 48 h (100 = growth as untreated, 0 = no growth, -100 = all killed)
Conditions in all cases: 10 µM unless noted

Turning to `CCOc1nc(-c2ccco2)n2nc(-c3ccco3)cc2n1`, the growth is 118% with DU-145 prostate; 114% in the experiment on K-562 leukemia; 122% in the experiment on MALME-3M melanoma; 98% in the experiment with MDA-MB-231 breast; 98.4% in the experiment on RXF 393 renal; 106% in the experiment on SF-268 CNS. For the same compound, the growth in the experiment with SF-295 CNS is 98.3%; with SF-539 CNS, 89.6%; in the experiment with UACC-257 melanoma, 116%; in the experiment on M14 melanoma it was 132%.
For `CC(=O)N1N=C(c2ccc3c(c2)OCO3)CC1c1c(C)nn(-c2ccccc2)c1N(C)Cc1ccccc1` (stereo not given), the growth was 94.6% in the experiment with DU-145 prostate; 56.5% with K-562 leukemia; 84.8% with MALME-3M melanoma; 81% with MDA-MB-231 breast; 79.2% in the experiment with RXF 393 renal; 74.4% in the experiment with SF-268 CNS. The growth with SF-295 CNS is 68.9%; in the experiment with SF-539 CNS, 94.5%; in the experiment with UACC-257 melanoma it was 56.7%; in the experiment on M14 melanoma it was 77.2%.
`O=C(O)c1ccc2cccnc2c1O`: the growth in the experiment on DU-145 prostate is 22.2%; in the experiment on K-562 leukemia, 11.1%; with MALME-3M melanoma, -7.97% (active); in the experiment with MDA-MB-231 breast it was 11.4%; in the experiment with RXF 393 renal it was 27.7%; with SF-268 CNS, 21.6%. The growth is 6.02% (active) in the experiment on SF-295 CNS, 10.4% in the experiment with SF-539 CNS, -9.12% (active) in the experiment with UACC-257 melanoma and 8.98% (active) in the experiment with M14 melanoma.
For the compound `CC(C)N(Cc1ccccc1)c1c(Cl)ssc1=O`, the growth is 94.9% with DU-145 prostate; 108% in the experiment with K-562 leukemia; 104% in the experiment on MALME-3M melanoma; 89.3% in the experiment with MDA-MB-231 breast; 74.8% with RXF 393 renal; 118% in the experiment with SF-268 CNS. Besides, the growth is 108% with SF-295 CNS, 96% with SF-539 CNS, 94.3% in the experiment with UACC-257 melanoma and 91% with M14 melanoma.
With `O=C(/C=C/c1ccc(C(F)(F)F)cc1)c1ccc(Nc2nc(NCCO)nc(NCCO)n2)cc1`, the growth in the experiment on DU-145 prostate is 52.9%; with K-562 leukemia, 11.7%; in the experiment with MALME-3M melanoma, 66.2%; in the experiment with MDA-MB-231 breast, 71%; with RXF 393 renal it was 74.2%; in the experiment on SF-268 CNS, 54%. In addition, the growth with SF-295 CNS is 44.6%; in the experiment with SF-539 CNS, 29.3%; with UACC-257 melanoma, 80.8%; in the experiment on M14 melanoma, 65.4%.
For the compound `C/C(=C\CCc1ccoc1)CC/C=C(\C)CCCNc1ccc(F)cc1`, the growth in the experiment on DU-145 prostate was 101%; in the experiment with K-562 leukemia, 68.6%; in the experiment with MALME-3M melanoma, 88.2%; with MDA-MB-231 breast it was 72.9%; with RXF 393 renal it was 101%; with SF-268 CNS it was 90.1%. In addition, the growth is 102% with SF-295 CNS, 89.6% in the experiment with SF-539 CNS, 99.7% with UACC-257 melanoma and 103% in the experiment with M14 melanoma.
Consider `O=C(c1ccccc1)C(CN1CCCCC1)c1ccccc1` (stereo not given), for which the growth with DU-145 prostate is 23.2%; with K-562 leukemia it was 0.176% (active); in the experiment on MALME-3M melanoma, -3.92% (active); in the experiment on MDA-MB-231 breast it was 22.6%; in the experiment with RXF 393 renal, 42.4%; in the experiment with SF-268 CNS it was 58.6%. Also, the growth in the experiment with SF-295 CNS is 98.8%; in the experiment with SF-539 CNS, -15.7% (active); in the experiment on UACC-257 melanoma, 25.6%; in the experiment with M14 melanoma it was -74.3% (active).
Turning to `COc1cc(/C=C/c2cc(/C=C/c3ccc(O)c(OC)c3)n(C(=O)c3ccc(Cl)cc3)n2)ccc1O`, the growth with DU-145 prostate is 19.9%; with K-562 leukemia, 2.24% (active); in the experiment with MALME-3M melanoma it was 44.6%; in the experiment with MDA-MB-231 breast it was 31.8%; in the experiment on RXF 393 renal, 15.3%; in the experiment on SF-268 CNS, 27%. Also, the growth in the experiment with SF-295 CNS is 48%; in the experiment with SF-539 CNS, 10.1%; in the experiment on UACC-257 melanoma it was 63.2%; with M14 melanoma, -1.11% (active).
`O=C(CNc1ccc2c(c1)C(=O)c1ccccc1C2=O)Nc1ccc2c(c1)C(=O)c1ccccc1C2=O`: the growth in the experiment with DU-145 prostate is -100% (active); in the experiment on K-562 leukemia, -30.2% (active); in the experiment on MALME-3M melanoma it was -81.2% (active); with MDA-MB-231 breast it was -27.7% (active); with RXF 393 renal, -89.4% (active); in the experiment on SF-268 CNS it was -94.6% (active). For the same compound, the growth in the experiment with SF-295 CNS was -89.4% (active); in the experiment with SF-539 CNS, -69.3% (active); in the experiment with UACC-257 melanoma, -90.3% (active); in the experiment on M14 melanoma, -79.3% (active).
Consider `Cc1ccccc1NC(=O)N/C(N)=N/c1nc2ccccc2s1`, for which the growth in the experiment on DU-145 prostate was 17.5%; with K-562 leukemia, 6.45% (active); with MALME-3M melanoma it was 50.4%; with MDA-MB-231 breast, 43.2%; in the experiment on RXF 393 renal, -2.64% (active); in the experiment on SF-268 CNS it was 48.7%. In addition, the growth in the experiment with SF-295 CNS was 11.8%; in the experiment on SF-539 CNS, -17.9% (active); with UACC-257 melanoma, 67.4%; in the experiment with M14 melanoma, 9.91% (active).
As for `CCCCCCCCCCCCCCCCNC(=O)Nc1ccc2ccccc2c1`, the growth with DU-145 prostate was 126%; in the experiment with K-562 leukemia it was 111%; in the experiment on MALME-3M melanoma it was 95.4%; with MDA-MB-231 breast, 98.1%; in the experiment with RXF 393 renal it was 104%; in the experiment with SF-268 CNS, 126%. Moreover, the growth in the experiment with SF-295 CNS is 106%; with SF-539 CNS, 106%; in the experiment with UACC-257 melanoma, 95.5%; with M14 melanoma, 94.9%.
With `BrC1CC(Br)c2c1c1c(c3c2C(Br)CC3Br)C(Br)CC1Br` (stereo not given), the growth was 115% in the experiment on DU-145 prostate; 80.9% in the experiment on K-562 leukemia; 95.7% in the experiment on MALME-3M melanoma; 98.5% with MDA-MB-231 breast; 80.3% in the experiment on RXF 393 renal; 111% in the experiment on SF-268 CNS. For the same compound, the growth in the experiment on SF-295 CNS was 103%; in the experiment on SF-539 CNS, 92%; with UACC-257 melanoma, 105%; in the experiment with M14 melanoma it was 97.7%.
For the compound `c1ccc(COc2ccc(Nc3ncnc4c3cnn4-c3ccccc3)cc2)cc1`, the growth is 104% with DU-145 prostate; 90.3% in the experiment with K-562 leukemia; 92.8% in the experiment on MALME-3M melanoma; 101% in the experiment with MDA-MB-231 breast; 102% in the experiment with RXF 393 renal; 108% in the experiment on SF-268 CNS. Further, the growth is 107% with SF-295 CNS, 99.6% in the experiment on SF-539 CNS, 121% with UACC-257 melanoma and 101% in the experiment with M14 melanoma.
